Data published in the supplement of paper PMC10849652.
About 7,900 targets were measured; listed, in parts, are those with a hit and a random draw of the rest. About 0.6% of all pairs of compound and target were hits.

Compound: COc1cc(C(=O)O)ccc1NC(=O)[C@@H]1N[C@@H](CC(C)(C)C)[C@](C#N)(c2ccc(Cl)cc2F)[C@H]1c1cccc(Cl)c1F [idasanutlin]
Test: log2 fold change, soluble protein after heating vs DMSO (PISA); higher = thermal stabilisation; K562 cells, 10 uM, 30 min; active = over 0.2 and 3.5 SD of the protein, either way, in both replicates (recomputed)
Outline: (§1)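 Values are thermal stability changes relative to control samples and are taken from duplicates. They are stated as log2 fold changes. Before quantification by TMTpro 16plex LC-MS/MS with equalised channel sums, K562 cells at 2×10^6 cells/mL were treated with 10 μM compound for 30 min, heated in aliquots for 3 min across 48°C-58°C, pooled, extracted in PBS with 0.5% NP-40 at 4°C, and centrifuged at 21,000xg for 90 min to give the soluble supernatant.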

Chain of UniProt Q14442 (Q14442 whole entry, looked up): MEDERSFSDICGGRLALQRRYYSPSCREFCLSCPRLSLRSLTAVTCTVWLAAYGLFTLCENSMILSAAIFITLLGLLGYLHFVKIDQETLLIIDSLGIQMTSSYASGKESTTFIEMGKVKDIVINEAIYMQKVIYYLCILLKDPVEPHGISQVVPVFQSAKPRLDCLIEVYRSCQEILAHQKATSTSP
Chain of UniProt Q96RV3 (Q96RV3 whole entry, looked up): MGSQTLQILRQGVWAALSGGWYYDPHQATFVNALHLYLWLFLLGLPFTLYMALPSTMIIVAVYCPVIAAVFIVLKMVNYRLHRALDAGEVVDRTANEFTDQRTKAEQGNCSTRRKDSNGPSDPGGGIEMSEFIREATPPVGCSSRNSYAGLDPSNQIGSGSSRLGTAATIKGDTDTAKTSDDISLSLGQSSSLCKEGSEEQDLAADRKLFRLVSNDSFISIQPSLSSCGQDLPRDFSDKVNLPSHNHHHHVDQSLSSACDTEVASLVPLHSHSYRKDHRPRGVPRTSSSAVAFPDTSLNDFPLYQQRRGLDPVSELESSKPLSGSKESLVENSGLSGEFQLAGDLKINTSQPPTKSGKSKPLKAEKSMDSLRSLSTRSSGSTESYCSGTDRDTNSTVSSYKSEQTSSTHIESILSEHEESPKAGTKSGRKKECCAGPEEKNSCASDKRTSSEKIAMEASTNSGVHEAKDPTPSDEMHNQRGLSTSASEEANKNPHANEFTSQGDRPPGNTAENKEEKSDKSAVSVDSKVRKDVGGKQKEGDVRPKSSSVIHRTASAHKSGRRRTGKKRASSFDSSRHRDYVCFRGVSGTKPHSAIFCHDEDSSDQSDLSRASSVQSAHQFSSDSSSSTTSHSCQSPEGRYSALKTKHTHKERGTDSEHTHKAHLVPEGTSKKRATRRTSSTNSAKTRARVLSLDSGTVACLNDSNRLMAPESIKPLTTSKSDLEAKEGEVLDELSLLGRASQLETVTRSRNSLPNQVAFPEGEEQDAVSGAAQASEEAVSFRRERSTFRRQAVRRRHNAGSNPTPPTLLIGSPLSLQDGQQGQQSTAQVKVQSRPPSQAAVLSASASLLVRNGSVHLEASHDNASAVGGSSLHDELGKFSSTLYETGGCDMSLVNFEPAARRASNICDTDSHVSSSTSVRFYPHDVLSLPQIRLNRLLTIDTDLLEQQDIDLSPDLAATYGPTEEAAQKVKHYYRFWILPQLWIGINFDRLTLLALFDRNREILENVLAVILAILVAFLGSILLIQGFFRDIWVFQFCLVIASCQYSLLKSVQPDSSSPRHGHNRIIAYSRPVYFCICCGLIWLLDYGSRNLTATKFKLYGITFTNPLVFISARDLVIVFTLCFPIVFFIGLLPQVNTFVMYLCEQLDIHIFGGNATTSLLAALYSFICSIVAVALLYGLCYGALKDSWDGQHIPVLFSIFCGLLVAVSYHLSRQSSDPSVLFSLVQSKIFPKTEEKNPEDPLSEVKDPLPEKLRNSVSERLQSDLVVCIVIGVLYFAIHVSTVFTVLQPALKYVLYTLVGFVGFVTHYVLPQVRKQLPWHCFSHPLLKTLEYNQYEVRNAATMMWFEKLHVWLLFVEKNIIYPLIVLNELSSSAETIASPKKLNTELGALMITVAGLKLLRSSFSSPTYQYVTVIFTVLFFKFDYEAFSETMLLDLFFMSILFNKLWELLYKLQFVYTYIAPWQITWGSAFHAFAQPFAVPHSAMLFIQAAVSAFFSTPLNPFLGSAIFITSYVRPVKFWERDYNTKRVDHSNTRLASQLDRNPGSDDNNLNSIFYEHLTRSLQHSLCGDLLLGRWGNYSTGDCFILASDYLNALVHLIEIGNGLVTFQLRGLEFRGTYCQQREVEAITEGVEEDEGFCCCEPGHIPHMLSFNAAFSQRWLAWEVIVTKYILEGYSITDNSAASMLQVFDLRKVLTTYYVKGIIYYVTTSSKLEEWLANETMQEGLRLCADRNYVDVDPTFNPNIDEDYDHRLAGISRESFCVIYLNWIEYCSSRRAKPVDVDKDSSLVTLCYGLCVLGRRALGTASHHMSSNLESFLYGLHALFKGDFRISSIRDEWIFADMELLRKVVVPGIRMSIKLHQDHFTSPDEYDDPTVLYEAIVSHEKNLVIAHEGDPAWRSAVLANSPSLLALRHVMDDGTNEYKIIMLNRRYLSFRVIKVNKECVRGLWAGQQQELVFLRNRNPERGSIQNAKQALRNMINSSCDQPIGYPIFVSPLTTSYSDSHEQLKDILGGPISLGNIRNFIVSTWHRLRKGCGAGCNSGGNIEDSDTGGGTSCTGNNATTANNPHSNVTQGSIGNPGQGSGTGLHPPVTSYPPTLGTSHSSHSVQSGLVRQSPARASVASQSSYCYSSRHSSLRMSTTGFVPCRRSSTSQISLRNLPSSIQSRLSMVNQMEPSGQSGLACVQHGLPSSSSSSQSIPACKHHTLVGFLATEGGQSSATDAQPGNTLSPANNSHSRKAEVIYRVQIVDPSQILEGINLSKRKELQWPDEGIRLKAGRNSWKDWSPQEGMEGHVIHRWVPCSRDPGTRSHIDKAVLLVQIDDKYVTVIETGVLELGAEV
Chain of UniProt Q9BZL4 (Q9BZL4 whole entry, looked up): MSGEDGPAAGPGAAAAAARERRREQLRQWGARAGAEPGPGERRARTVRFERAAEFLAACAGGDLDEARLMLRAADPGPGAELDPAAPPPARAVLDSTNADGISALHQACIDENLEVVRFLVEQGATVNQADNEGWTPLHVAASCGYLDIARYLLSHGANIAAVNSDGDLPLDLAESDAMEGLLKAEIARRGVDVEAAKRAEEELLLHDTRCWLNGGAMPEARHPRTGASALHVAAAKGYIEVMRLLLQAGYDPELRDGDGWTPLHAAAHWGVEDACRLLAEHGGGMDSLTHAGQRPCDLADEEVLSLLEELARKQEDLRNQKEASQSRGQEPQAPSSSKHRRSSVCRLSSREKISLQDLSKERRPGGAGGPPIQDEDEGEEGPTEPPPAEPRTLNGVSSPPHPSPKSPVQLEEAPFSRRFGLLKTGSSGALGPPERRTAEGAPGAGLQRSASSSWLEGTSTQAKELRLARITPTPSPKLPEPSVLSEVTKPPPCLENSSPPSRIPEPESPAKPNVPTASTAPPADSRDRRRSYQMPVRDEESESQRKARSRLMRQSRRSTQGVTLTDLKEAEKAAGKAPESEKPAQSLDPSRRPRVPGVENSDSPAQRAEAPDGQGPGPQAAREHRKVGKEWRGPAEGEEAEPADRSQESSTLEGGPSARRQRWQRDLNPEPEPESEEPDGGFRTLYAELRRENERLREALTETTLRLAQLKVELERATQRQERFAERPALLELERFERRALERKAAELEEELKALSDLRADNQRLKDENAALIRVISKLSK
Chain of UniProt O94913 (O94913 whole entry, looked up): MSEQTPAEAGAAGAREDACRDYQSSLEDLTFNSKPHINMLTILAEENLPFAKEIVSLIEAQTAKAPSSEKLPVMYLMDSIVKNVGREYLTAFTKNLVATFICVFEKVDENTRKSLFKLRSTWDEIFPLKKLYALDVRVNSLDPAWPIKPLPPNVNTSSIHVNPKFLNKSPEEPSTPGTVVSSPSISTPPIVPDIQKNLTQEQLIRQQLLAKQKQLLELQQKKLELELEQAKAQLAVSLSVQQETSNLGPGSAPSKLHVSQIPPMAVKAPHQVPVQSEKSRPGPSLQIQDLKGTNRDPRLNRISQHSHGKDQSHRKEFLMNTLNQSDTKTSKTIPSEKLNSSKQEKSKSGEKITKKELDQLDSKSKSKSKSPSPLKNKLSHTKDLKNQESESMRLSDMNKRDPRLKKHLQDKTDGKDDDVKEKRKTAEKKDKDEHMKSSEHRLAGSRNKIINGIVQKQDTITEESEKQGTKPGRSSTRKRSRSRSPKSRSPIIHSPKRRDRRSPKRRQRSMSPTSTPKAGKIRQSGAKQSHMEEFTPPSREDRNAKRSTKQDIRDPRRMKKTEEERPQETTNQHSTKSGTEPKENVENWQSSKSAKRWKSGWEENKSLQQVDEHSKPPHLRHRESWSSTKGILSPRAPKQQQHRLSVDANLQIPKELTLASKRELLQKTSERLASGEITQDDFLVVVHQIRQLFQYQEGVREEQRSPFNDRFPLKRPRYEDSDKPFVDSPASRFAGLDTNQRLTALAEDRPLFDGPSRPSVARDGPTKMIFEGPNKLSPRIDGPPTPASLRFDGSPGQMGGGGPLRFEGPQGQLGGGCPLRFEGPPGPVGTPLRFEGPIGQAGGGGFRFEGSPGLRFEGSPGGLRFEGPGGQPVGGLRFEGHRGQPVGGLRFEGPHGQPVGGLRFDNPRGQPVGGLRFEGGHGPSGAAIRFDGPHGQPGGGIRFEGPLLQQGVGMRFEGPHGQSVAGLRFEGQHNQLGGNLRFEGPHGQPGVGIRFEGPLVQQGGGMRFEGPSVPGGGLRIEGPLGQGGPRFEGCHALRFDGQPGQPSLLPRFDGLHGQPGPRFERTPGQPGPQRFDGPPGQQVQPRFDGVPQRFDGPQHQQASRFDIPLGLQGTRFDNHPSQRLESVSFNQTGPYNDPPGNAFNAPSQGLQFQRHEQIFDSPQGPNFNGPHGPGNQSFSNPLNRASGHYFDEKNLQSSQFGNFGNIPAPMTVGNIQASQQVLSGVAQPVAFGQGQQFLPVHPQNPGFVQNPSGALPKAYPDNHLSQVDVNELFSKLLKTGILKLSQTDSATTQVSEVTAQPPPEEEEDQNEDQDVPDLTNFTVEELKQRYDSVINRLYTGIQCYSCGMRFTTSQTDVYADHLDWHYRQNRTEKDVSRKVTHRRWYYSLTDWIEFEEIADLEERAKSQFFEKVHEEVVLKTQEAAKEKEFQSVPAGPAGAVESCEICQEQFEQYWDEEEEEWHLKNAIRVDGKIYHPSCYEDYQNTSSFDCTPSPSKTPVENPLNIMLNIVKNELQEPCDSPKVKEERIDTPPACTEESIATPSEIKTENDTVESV
Chain of UniProt Q15126 (Q15126 whole entry, looked up): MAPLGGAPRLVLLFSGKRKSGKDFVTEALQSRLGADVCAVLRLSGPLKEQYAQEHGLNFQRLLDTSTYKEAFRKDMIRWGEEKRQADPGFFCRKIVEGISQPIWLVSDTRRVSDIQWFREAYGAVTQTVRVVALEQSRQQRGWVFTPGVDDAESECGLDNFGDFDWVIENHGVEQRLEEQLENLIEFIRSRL

log2 fold change, inactive:
PKM isoform 2 (UniProt P14618) -0.049, PTPA (UniProt A6PVN8) 0.09, PDE4A (UniProt P27815) 0.098, PRR14L (UniProt Q5THK1) 0, PMVK (UniProt Q15126) 0.064, POLR2E (UniProt P19388) -0.061, PUM1 (UniProt Q14671) 0.037, PCF11 (UniProt O94913) -0.097, PHLDB1 isoform 2 (UniProt Q86UU1) -0.033, PPP2R5B (UniProt Q15173) -0.065, PSD3 (UniProt Q9NYI0) 0.015, PUF60 isoform 2 (UniProt Q9UHX1) -0.042, PIGH (UniProt Q14442) -0.127, PEX5 isoform 4 (UniProt P50542) -0.15, PSMA3 (UniProt H0YJ03) 0.009

Compound: COc1cc(Nc2ncc3c(n2)-c2ccc(Cl)cc2C(c2c(F)cccc2OC)=NC3)ccc1C(=O)O [alisertib]
Test: as above
Outline: as §1

log2 fold change, inactive:
PCNX1 (UniProt Q96RV3) -0.059, PIAS4 (UniProt Q8N2W9) -0.566, PMS2CL (UniProt Q68D20) -0.254, PKM isoform 2 (UniProt P14618) -0.139, PTPA (UniProt A6PVN8) -0.383, PSMC3 (UniProt E9PLG2) 0.071, PPP2R5C isoform 2 (UniProt Q13362) 0.005, PMVK (UniProt Q15126) 0.047, POLR2E (UniProt P19388) -0.21, PCF11 (UniProt O94913) 0.015, PHLDB1 isoform 2 (UniProt Q86UU1) -0.098, PPP2R5B (UniProt Q15173) 0.088, PSD3 (UniProt Q9NYI0) -0.003, PRKX (UniProt P51817) 0.014, PUF60 isoform 2 (UniProt Q9UHX1) -0.203, PIGH (UniProt Q14442) 0.003, PHRF1 (UniProt Q9P1Y6) -0.001, PIM1 isoform 2 (UniProt P11309) 0.267, PPP1R12C (UniProt Q9BZL4) 0.071, PCBP2 (UniProt F8VZX2) -0.04, PHC3 isoform 7 (UniProt Q8NDX5) -0.121

Compound: COc1cc2nc(-c3cc(F)ccc3O)nc(N[C@@H]3CNC[C@H]3C(C)(C)O)c2cc1OC
Test: as above
Outline: as §1

log2 fold change, inactive:
PCNX1 (UniProt Q96RV3) 0.34, PIAS4 (UniProt Q8N2W9) 0.069, PKM isoform 2 (UniProt P14618) 0.141, PTPA (UniProt A6PVN8) -0.085, PTEN isoform 2 (UniProt P60484) -0.251, PDE4A (UniProt P27815) 0.112, PRR14L (UniProt Q5THK1) 0.069, PCF11 (UniProt O94913) 0.076, PHLDB1 isoform 2 (UniProt Q86UU1) -0.069, PPP2R5B (UniProt Q15173) 0.148, PSD3 (UniProt Q9NYI0) 0.141, PUF60 isoform 2 (UniProt Q9UHX1) -0.071, PSMA3 (UniProt G3V4X5) 0.255, PIGH (UniProt Q14442) -0.019, PHRF1 (UniProt Q9P1Y6) 0.049, PPP1R12C (UniProt Q9BZL4) -0.237, PSMC1 (UniProt G3V4X1) -0.106, PSMA3 (UniProt H0YJ03) 0.203, PHC3 isoform 7 (UniProt Q8NDX5) -0.03, POLB (UniProt P06746) 0.037

log2 fold change, active:
POLR2E (UniProt P19388) 0.291

Compound: COc1cc2ncnc(Nc3ccc(F)c(Cl)c3)c2cc1OCCCN1CCOCC1 [gefitinib]
Test: as above
Outline: as §1

log2 fold change, inactive:
PCNX1 (UniProt Q96RV3) -0.028, PMS2CL (UniProt Q68D20) 0.033, PKM isoform 2 (UniProt P14618) -0.056, PTPA (UniProt A6PVN8) 0.021, PAN2 (UniProt Q504Q3) 0.013, PRR14L (UniProt Q5THK1) -0.065, PMVK (UniProt Q15126) -0.189, POLR2E (UniProt P19388) 0.007, PHLDB1 isoform 2 (UniProt Q86UU1) 0.149, PPP2R5B (UniProt Q15173) -0.079, PSD3 (UniProt Q9NYI0) 0.036, PPP1R12B isoform 6 (UniProt O60237) 0.077, PPP1R12C (UniProt Q9BZL4) 0.074, PCBP2 (UniProt F8VZX2) -0.111, PSMC1 (UniProt G3V4X1) -0.036, PHC3 isoform 7 (UniProt Q8NDX5) -0.153, POLB (UniProt P06746) 0.199
